Data from PMC4552634, “A New Set of Chemical Starting Points with Plasmodium falciparum Transmission-Blocking Potential for Antimalarial Drug Discovery” (PLoS ONE, 2015).
The campaign covered roughly 13,000 compounds. About 3,200 (25%) showed an effect of 50% or more. The list shows a part of the results.

system: P. falciparum stage V gametocytes; set-up: BacTiter-Glo ATP luminescence viability of purified stage V gametocytes in 384-well plates, per cent inhibition versus DMSO; details: 48 h, 5 µM; inhibitor

SMILES	% Inhibition [%]
C[C@@H](CC1CCCCC1)NCc1cccc(NS(=O)(=O)c2ccc(O)c(-c3ccno3)c2)c1 [TCMDC-141485]	41.65
O=C(Nc1ccc(Cl)c(C(F)(F)F)c1)c1ccc(C(=O)Nc2ccc(Cl)c(C(F)(F)F)c2)cc1 [TCMDC-125581]	-42.79
N#Cc1ccc2c(c1)CCN(CCC1CCC(NC(=O)/C=C/c3c[nH]c4c(Br)cccc34)CC1)CC2 (stereo not drawn) [TCMDC-139672]	-4.951
Cc1[nH]c(C)c(-c2ccc(-c3ccc(F)cc3)cc2)c(=O)c1Cl [TCMDC-137408]	-2.511
Cc1cc(C(=O)Nc2ccc3c(c2)CCN3C2CCN(Cc3cc(F)cc(F)c3F)C2)no1 (centres unmarked) [TCMDC-135083]	0.2789
Cc1cc(-c2ccc(CNC3Cc4ccccc4C3)cc2)ccc1S(=O)(=O)NCCN1CCCC1 [TCMDC-132243]	88.03
COc1cc(Nc2ccnc3ccc(C(F)(F)F)cc23)cc(OC)c1OC [TCMDC-138471]	8.096
COc1ccc(Cl)cc1N1CCN(CCCNC(=O)c2ccc(-c3nc4cc(Cl)c(C)cc4[nH]3)s2)CC1 [TCMDC-140032]	3.429
CNCCCNc1ccnc2cc(Cl)ccc12 [TCMDC-125233]	36.92
Cc1ccc(CCNCC(O)c2cccc(C(F)(F)F)c2)cc1 (centres unmarked) [TCMDC-131447]	15.63
O=C(Nc1ccc(-c2cncc(NCCCN3CCCC3)c2)cc1)c1ccccc1 [TCMDC-133799]	7.133
O=C(C1CCN(c2nnnn2-c2ccccc2)CC1)N1CCc2ccccc2C1 [TCMDC-123642]	26.99
FC(F)(F)c1ccc(NC(=S)N2CCC(CCN3CCC(c4c[nH]c5ccccc45)CC3)CC2)cc1 [TCMDC-140188]	107.1
O=c1c(Br)c(C(F)(F)F)[nH]c2ccc(Oc3ccccc3)cc12 [TCMDC-135798]	-15.2
O=C(Nc1ccc(-c2cccc(-c3nc4ccc(F)cc4[nH]3)c2)cc1)c1cnn2cccnc12 [TCMDC-136864]	-12.66
CN(CCN)Cc1cccc(-c2cccc(-c3nc4ccc(C(F)(F)F)cc4[nH]3)c2)c1 [TCMDC-132818]	68
CC(CCCCCC(=O)Nc1ccc(CC(C)NCCc2cccc(Cl)c2)cc1)NCCc1cccc(Cl)c1 (stereo not drawn) [TCMDC-139800]	109.3
CCOC(=O)NCC(=O)Nc1cccc(-c2cccc(-c3nc4ccc(C(F)(F)F)cc4[nH]3)c2)c1 [TCMDC-137047]	-10.81
CCCCCc1cc(O)c2c3c(c(=O)oc2c1)CN(C)CC3 [TCMDC-124170]	9.829
CC(C)NCc1cccc(-c2cccc(NC(=O)c3ccc(C#N)cc3)c2)c1 [TCMDC-132656]	89.01
CNC(=O)c1cnc(Nc2ccc3[nH]c(=O)[nH]c3c2)nc1Nc1cccc(OC(C)C)c1 [TCMDC-141390]	-16.36
O=c1cc(NCCC(CNCCc2ccccc2)NCc2cc(Br)cc(Br)c2)[nH]c2ccccc12 (centres unmarked) [TCMDC-140344]	98.47
O=C(/C=C/c1ccc(F)c(C(F)(F)F)c1)N1CCC(CN2CCC(c3c[nH]c4ccccc34)CC2)CC1 [TCMDC-140384]	-23.83
CC[C@H](C)[C@H](NC(=O)[C@H](CC1CCCCC1)[C@H](CC)N(O)C=O)C(=O)Nc1ccccn1 [TCMDC-137215]	2.069
OC(CN1CCN(c2cccc(Cl)c2)CC1)C(c1ccccc1)c1ccccc1 (centres unmarked) [TCMDC-123456]	0.2376

SMILES	% Inhibition [%]
COCc1nc(N)nc(N)c1-c1ccc(Cl)c(Cl)c1 [TCMDC-137373]	-9.797
C[C@@H]([C@@H](CCCCc1ccccc1)C(=O)N[C@H](C(=O)Nc1cccnc1)C(C)(C)C)N(O)C=O [TCMDC-138380]	-15.27
Cc1c(C)n(C2CCCC2)c2ncnc(OC3CCN(CC(=O)NCC4CC4)CC3)c12 [TCMDC-134421]	19.09
CC[C@H](N=C(Nc1ccc(-c2ccccc2)cc1)Nc1ccc(C#N)cc1O)c1ccccc1 [TCMDC-140209]	-62.75
O=C(O)C(F)(F)F.c1cncc(CCNCc2ccc(-c3cccc(-c4nc5ccccc5[nH]4)c3)cc2)c1 [TCMDC-132554]	4.222
CC1(C)[C@H]2CC[C@@H](CNc3nc(NCCc4cnc[nH]4)nc(NCc4cc(F)ccc4F)n3)[C@@H]1C2 [TCMDC-139317]	-2.684
CC(=O)N[C@@H]1c2cc(C(C)=O)ccc2OC(C)(C)[C@@H]1O [TCMDC-139001]	15.15
COc1cc2nc(N(C)CC3COc4ccccc4O3)nc(N)c2cc1OC.Cl (stereo not drawn) [TCMDC-131889]	-22.31
COc1cc(CNCCCCCCNCc2cc(OC)cc3ccccc23)c2ccccc2c1 [TCMDC-137823]	16.43
CC1(C)C(=O)Nc2ccc3c(c21)CC1SC(=O)NN=C31 (stereo not drawn) [TCMDC-131539]	68.11
O=C(C=Cc1ccc(Cl)c(Cl)c1)NCCCCCN1CCC(CCCNC(=O)C2CC2c2ccccc2)CC1 (centres unmarked) [TCMDC-139572]	-16.95
COc1cc2nc(N3CCC(CNC(=O)c4ccc(-c5ccc(C#N)cc5C)cc4)CC3)nc(N)c2cc1OC [TCMDC-138735]	105.2
Cc1ccc(-n2c(=O)c3c(n4c(SC(C)C)nnc24)-c2ccccc2CC32CCCCC2)cc1 [TCMDC-125077]	-67.75
COc1cccc(C2CCN(CCN3CCC(NC(=O)c4ccc(-c5ccc(Cl)cc5)cc4)CC3)CC2)c1 [TCMDC-138833]	-13.87
CCCCCCNC(=O)C1Cc2c([nH]c3ccc(Br)cc23)C2(CCN(Cc3ccccc3)CC2)N1 (centres unmarked) [TCMDC-141181]	96.4
COc1ccc(NC(=O)c2ccc(C=Cc3ccc(C(F)(F)F)cc3)cc2)cc1N1CCN(C)CC1 [TCMDC-138674]	15.84
CC(=O)Nc1ccc(C(=O)Nc2cccc(-c3cccc(-c4nc5ccc(C(F)(F)F)cc5[nH]4)c3)c2)cn1 [TCMDC-136828]	75.79
CN(CCC(CCN1CCC(c2c[nH]c3ccccc23)CC1)c1ccccc1)C(=O)Nc1ccc(Cl)c(Cl)c1 (centres unmarked) [TCMDC-139625]	-72.07
COc1ccc(C)c(Nc2ccnc(Nc3cccc(-c4nc5ccccc5[nH]4)c3)n2)c1 [TCMDC-138696]	21
CC(C)CCCC(C)NC[C@@H](O)[C@H](Cc1ccccc1)NC(=O)c1cc(N2CCCC2=O)cc(N(c2ccccc2)S(C)(=O)=O)c1 (some centres unmarked) [TCMDC-138851]	82.88
CCOC(=O)CNC(=O)c1cc(=O)c2ccccc2o1 [TCMDC-131778]	11.83
CC(C)CNCc1cccc(-c2cccc(CNC3CCN(Cc4ccccc4)CC3)c2)c1 [TCMDC-140479]	106.4
N#Cc1ccc(CN2CCC(Oc3ccc(NC(=O)c4ccco4)cc3Cl)C2)cc1 (centres unmarked) [TCMDC-133963]	28.15
O=C1COC2(CN1C1CCN(Cc3ccc(O)cc3Cl)C1)c1ccccc1-c1ccccc12 (centres unmarked) [TCMDC-136341]	24.28
CN(c1ccc(NC(=O)c2cccc(F)c2)cc1)C1CCCN(Cc2cccc(O)c2)C1 (stereo not drawn) [TCMDC-134957]	-38.33
